Test results: PubChem BioAssay (NCATS)
Results filed as inconclusive are left out. Calls of active or inactive are those of the source. Calls come from the whole dose curve; as a rule, active = well fitted cell-killing curve with a large enough effect; inconclusive = small, poorly fitted or top-dose-only effect; inactive = flat fitted curve, though single readings scatter.

Assay: Cell Viability - LYMP2-024 (AID 988);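 note: plate controls were DMSO only for no effect and 92 µM tetraoctylammonium bromide for full effect; nearly all actives have a fitted effect of over 60% in size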
Conditions: LYMP2-024 lymphoblastoid cell viability; series mostly up to 92.2 µM; activity change, negative = cytotoxicity: at the top concentration
Description: NIH Chemical Genomics Center [NCGC]
NIH Molecular Libraries Screening Centers Network [MLSCN]
National Institutes of Environmental Health Sciences [NIEHS]
National Toxicology Program [NTP]
We have developed a 1536-well cell-based assay for quantitative high throughput screening (qHTS) against a number of cell lines to determine in vitro cytotoxicity of small molecules. This particular assay uses a human lymphoblastoid cell line (LYMP2-024) purchased from Coriell Institute for Medical Research.
NCGC Assay Protocol Summary:
The CellTiter-Glo luminescent cell viability assay (Promega) is a homogeneous method to measure the number of viable cells in culture. The end point readout of this assay is based on quantitation of intracellular ATP, an indicator of metabolic activity, using the luciferase reaction. Luciferase catalyzes the oxidation of beetle Luciferin to oxyluciferin and light in the presence of ATP. The luminescent signal is proportional to amount of ATP present.
Using the CellTiter-Glo luminescent cell viability assay, the amount of cellular ATP was measured in the lymphoblastoid cell line with complete culture medium following compound treatment for 24 hours. The assay was performed in opaque white Kalypsys 1536-well plates. In the screen, tetraoctylammonium bromide was used as positive control. Library compounds were measured for their ability to cause acute toxicity in the cell line, as reflected by a decrease in intracellular ATP levels, in a concentration-dependent manner. […] AC50 values were determined from concentration-response data modeled with the standard Hill equation.
qHTS protocol for CellTiter Glo lymphoblastoid cellular assay
[Step] [Parameter] [Value] [Description]
1. Reagent; 5 uL; 2500 lymphoblastoid cells/well
2. Time; 5 hr; 37 C incubation
4. Controls; 23 nL; Tetraoctylammonium bromide 6.4pM to 92 uM
5. Time; 24 hr; 37 C incubation
6. Reagent; 5 uL; CellTiter Glo reagent
7. Time; 30 min; Room Temperature
8. Detection; Luminescence; Viewlux plate reader
Keywords: cell viability, cytotoxicity, lymphoblastoid cell line, luminescence, NTPHTS, NTPHTS_NCGC, NIEHS, DSSTox, MLSMR, MLSCN, NIH Roadmap, qHTS, NCGC

Compound	activity change, negative = cytotoxicity
CC(=O)/C=C/c1ccccc1	-15.4% (inactive)
CC(C)(c1ccc(OCC2CO2)cc1)c1ccc(OCC2CO2)cc1 (configuration not stated)	-29.7% (inactive)
CCOc1cc(C=O)ccc1O	-1.12% (inactive)
Oc1c(Cl)c(Cl)c(Cl)c(Cl)c1Cl	-17.6% (inactive)
Oc1ccccc1Cl	6.03% (inactive)
COC(=O)c1ccccc1C(=O)OC	-2.59% (inactive)
Cc1ccccc1O	3.55% (inactive)
c1ccc(Nc2ccc3ccccc3c2)cc1	-9.75% (inactive)
CC(C)COC(=O)c1ccccc1C(=O)OCC(C)C	-26.6% (inactive)
CCOC(=O)c1ccccc1N	-16.5% (inactive)
c1ccc2c(c1)-c1cccc3cccc-2c13	8.11% (inactive)
O=Cc1ccccc1	-3.04% (inactive)
